Reference: PubChem BioAssay
Calls of active or inactive are those of the source.

Columns and labels:
[1] = system: Human papillomavirus type 1a protein E7 (residues 44-93); test: HPV1a E7 fragment binders on microarrays, primary screen, biochemical, small-molecule microarray, residues 44-93, 635 nm fluorescence (AID 1108); conditions: small-molecule microarray binding, fluorescence 635 nm; higher = more signal;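 further: E7 fragment applied at 1 µg/mL in TBST for 1 h at 4 C; score combines spot fluorescence with its signal to noise ratio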
[2] = modulators of HCV replicon luciferase signal, primary screen, HCV replication inhibitor project, Huh7 cells, luciferase reporter (AID 1109); conditions: 48 h, higher = more signal;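 further: huh7 hepatoma cells harbouring a luciferase neomycin HCV replicon reporter; luciferase luminescence as measure of HCV replicon replication; test concentration not given here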
[3] = target: Left-right determination factor 2 (Homo sapiens) (UniProt O00292); test: LEFTY2 binders on small-molecule microarrays, primary screen, biochemical, small-molecule microarray, 635 nm fluorescence scan (AID 1110); conditions: LEFTY2 binding, higher = more signal
[4] = target: Calmodulin-1 (Homo sapiens) (UniProt P0DP23); test: CALM1 binders on microarrays, EGTA buffer, profiling panel, biochemical, small-molecule microarray, Cy5-labelled CALM1 (AID 1111); conditions: Cy5-CALM1 binding fluorescence, higher = more signal;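 further: labelled calmodulin applied in Tris saline Tween buffer holding calcium plus EGTA and DTT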
[5] = target: Calmodulin-1 (Homo sapiens) (UniProt P0DP23); test: calcium-bound CALM1 binders on microarrays, profiling panel, artefact control for SMM control-protein annotation, biochemical, small-molecule microarray, Cy5-labelled CALM1, plus calcium (AID 1112); conditions: Cy5-CALM1 binding fluorescence, higher = more signal;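 further: score merges spot fluorescence with signal to noise from triplicate slides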
[6] = small-molecule microarray binders of probe aWnt5a, primary screen, biochemical, biotinylated probe, 635/667 nm fluorescence (AID 1113); conditions: higher = more signal;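 further: score merges 667 nm fluorescence intensity with signal-to-noise per printed feature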
[7] = small-molecule microarray binders of probe aShh, primary screen, biochemical, biotinylated probe, 635/667 nm fluorescence (AID 1114); conditions: higher = more signal;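 further: probe is biotin-labelled aShh protein from a stem cell growth factor screen; measures binding of labelled protein to compounds printed on the slide; score merges feature fluorescence at 667 nm with signal-to-noise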
[8] = small-molecule microarray binders of probe aNog, primary screen, biochemical, biotinylated probe, 635/667 nm fluorescence (AID 1115); conditions: higher = more signal;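 further: probe is biotinylated aNog protein used at 0.15 µg/mL for 1 h at 4 C; z-score combines 667 nm fluorescence of each spot with its signal to noise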
[9] = target: Torsin-1A-interacting protein 1 (Homo sapiens) (UniProt Q5JTV8); test: LAP1 binders from COS7 cell lysate, primary screen, small-molecule microarray, 635/667 nm fluorescence (AID 1116); conditions: COS7-hLAP1 lysate binding, 635 nm fluorescence, higher = more signal
[10] = target: Alpha-bungarotoxin (Bungarus multicinctus) (UniProt P60615); test: alpha-bungarotoxin binders on microarray, profiling panel, artefact control for SMM control protein annotation, biochemical, small-molecule microarray, Alexa647 label, 635/667 nm fluorescence (AID 1117); conditions: alpha-BTX-A647 binding fluorescence, higher = more signal
[11] = target: Albumin (Bos taurus) (UniProt P02769); test: bovine serum albumin binders on microarray, profiling panel, artefact control for SMM control protein annotation, biochemical, small-molecule microarray, Alexa647 label, 635/667 nm fluorescence (AID 1118); conditions: BSA-A647 binding, fluorescence 635 nm, higher = more signal;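 further: score merges 667 nm emission intensity and signal-to-noise per printed compound spot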
[12] = small-molecule microarray binders of probe aXIP, primary screen, biochemical, NeuroSMM set, 635/667 nm fluorescence (AID 1119); conditions: higher = more signal, called active from +8 up or from −8 down;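 further: probe is the protein aXip251-270 applied at 1 µg/mL to compound-printed slides; binding of probe to printed compounds measured as 667 nm fluorescence plus signal to noise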
[13] = small-molecule binders of probe aNOTCH3, primary screen, biochemical, small-molecule microarray, 635/667 nm fluorescence (AID 1120); conditions: higher = more signal;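 further: probe is a biotin-tagged antibody raised against NOTCH3 rather than NOTCH3 protein; score merges spot fluorescence near 667 nm with spot signal to noise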
[14] = small-molecule binders of probe aNOTCH2, primary screen, biochemical, small-molecule microarray, 635/667 nm fluorescence (AID 1121); conditions: higher = more signal;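 further: score merges feature fluorescence read at 667 nm with its signal to noise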
[15] = target: Carbonic anhydrase 2 (Homo sapiens) (UniProt P00918); test: CAII small-molecule binders, profiling panel, biochemical, small-molecule microarray, Alexa647-labelled CAII (AID 1122); conditions: CAII-A647 binding fluorescence, higher = more signal
[16] = COS7 lysate on small-molecule microarray, probe aHis, 635 nm (AID 1123); conditions: COS7 cell lysate, fluorescence, higher = more signal;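 further: z-score combines 667nm fluorescence intensity with signal-to-noise per printed compound spot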
[17] = compound binding in COS7 lysate, probe aLAP1, primary screen, cell lysate, small-molecule microarray (AID 1124); conditions: probe aLAP1, fluorescence, higher = more signal;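 further: lysate comes from COS7 cells expressing LAP1 and is applied at 0.3 µg/mL; score merges spot fluorescence near 667 nm with signal-to-noise over triplicate slides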
[18] = system: Sam68 (KHDRBS1); test: Sam68 small-molecule binders, primary screen, biochemical, small-molecule microarray, 635 nm fluorescence (AID 1125); conditions: small-molecule microarray binding, higher = more signal;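 further: score merges 667 nm channel intensity with signal to noise over triplicate slides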
[19] = system: Chordin-like protein 2 (CHRDL2); test: CHRDL2 small-molecule binders, primary screen, biochemical, small-molecule microarray, 635 nm fluorescence (AID 1126); conditions: small-molecule microarray binding, fluorescence 635 nm; higher = more signal;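 further: printed compound slides probed with Chrdl2 protein at 4 µg/mL for 1 h at 4 C; score merges 667 nm emission intensity with signal to noise over three replicate slides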
[20] = target: Concanavalin-A (Canavalia ensiformis) (UniProt P02866); test: ConA small-molecule binders, primary screen, artefact control for SMM control protein annotation, biochemical, small-molecule microarray, Alexa647 label, 635 nm (AID 1127); conditions: ConA-A647 binding fluorescence, higher = more signal;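 further: z combines 667 nm emission intensity with signal-to-noise across three replicate slides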
Concanavalin-A (Canavalia ensiformis), sequence (P02866 whole entry, looked up): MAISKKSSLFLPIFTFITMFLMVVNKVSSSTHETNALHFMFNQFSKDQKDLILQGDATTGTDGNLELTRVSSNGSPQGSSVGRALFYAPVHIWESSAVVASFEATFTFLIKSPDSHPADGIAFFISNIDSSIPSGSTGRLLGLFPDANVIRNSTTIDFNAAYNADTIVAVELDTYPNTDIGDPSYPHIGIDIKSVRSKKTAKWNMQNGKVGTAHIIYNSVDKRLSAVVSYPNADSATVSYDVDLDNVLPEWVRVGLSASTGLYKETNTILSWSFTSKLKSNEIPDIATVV

Left-right determination factor 2 (Homo sapiens), sequence (O00292 whole entry, looked up): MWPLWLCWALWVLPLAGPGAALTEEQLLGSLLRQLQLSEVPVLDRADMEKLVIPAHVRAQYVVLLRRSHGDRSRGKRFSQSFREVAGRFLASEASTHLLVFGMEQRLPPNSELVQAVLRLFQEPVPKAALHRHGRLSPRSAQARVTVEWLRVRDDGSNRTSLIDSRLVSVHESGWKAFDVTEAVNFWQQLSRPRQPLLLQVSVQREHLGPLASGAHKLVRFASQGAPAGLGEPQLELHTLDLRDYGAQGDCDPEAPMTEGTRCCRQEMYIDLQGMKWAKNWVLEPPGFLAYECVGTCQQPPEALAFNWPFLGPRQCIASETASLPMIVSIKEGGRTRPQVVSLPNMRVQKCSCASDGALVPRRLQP
Torsin-1A-interacting protein 1 (Homo sapiens), sequence (Q5JTV8 whole entry, looked up): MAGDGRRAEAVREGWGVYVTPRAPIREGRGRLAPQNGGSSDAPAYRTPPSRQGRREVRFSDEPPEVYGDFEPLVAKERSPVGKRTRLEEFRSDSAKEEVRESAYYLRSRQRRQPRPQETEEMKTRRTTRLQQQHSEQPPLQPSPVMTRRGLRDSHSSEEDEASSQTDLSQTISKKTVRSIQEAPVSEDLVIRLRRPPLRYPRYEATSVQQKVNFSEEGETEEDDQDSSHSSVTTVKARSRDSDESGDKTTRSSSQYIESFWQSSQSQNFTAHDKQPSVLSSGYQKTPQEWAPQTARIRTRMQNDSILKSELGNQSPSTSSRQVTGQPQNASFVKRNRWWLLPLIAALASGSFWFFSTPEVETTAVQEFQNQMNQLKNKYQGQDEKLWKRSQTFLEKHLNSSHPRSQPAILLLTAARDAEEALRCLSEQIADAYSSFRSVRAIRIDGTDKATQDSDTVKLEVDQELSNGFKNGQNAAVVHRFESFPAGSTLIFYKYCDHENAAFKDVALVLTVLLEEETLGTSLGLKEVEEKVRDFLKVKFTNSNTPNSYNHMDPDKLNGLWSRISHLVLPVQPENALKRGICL
Albumin (Bos taurus), sequence (P02769 whole entry, looked up): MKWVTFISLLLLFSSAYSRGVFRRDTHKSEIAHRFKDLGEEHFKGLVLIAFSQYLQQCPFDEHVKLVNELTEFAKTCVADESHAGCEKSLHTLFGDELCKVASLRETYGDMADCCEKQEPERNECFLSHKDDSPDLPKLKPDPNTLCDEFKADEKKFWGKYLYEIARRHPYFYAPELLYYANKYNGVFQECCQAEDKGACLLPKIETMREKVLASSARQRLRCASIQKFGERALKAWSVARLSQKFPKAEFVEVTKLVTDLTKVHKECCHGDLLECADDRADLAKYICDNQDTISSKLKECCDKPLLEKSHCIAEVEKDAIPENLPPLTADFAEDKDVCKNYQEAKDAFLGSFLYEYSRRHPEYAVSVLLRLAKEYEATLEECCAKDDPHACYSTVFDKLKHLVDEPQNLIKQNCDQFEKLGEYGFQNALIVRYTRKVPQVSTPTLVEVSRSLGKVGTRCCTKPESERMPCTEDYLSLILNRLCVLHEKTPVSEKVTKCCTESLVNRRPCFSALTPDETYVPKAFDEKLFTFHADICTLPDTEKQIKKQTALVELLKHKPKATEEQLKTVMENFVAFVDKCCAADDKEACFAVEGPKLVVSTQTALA
Alpha-bungarotoxin (Bungarus multicinctus), sequence (P60615 whole entry, looked up): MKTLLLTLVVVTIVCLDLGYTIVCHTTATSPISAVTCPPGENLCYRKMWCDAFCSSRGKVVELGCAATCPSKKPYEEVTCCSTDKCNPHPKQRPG

SMILES | composite z-score [1] | z-score [2] | composite z-score [3] | composite z-score [4] | composite z-score [5] | composite z-score [6] | composite z-score [7] | composite z-score [8] | composite z-score [9] | composite z-score [10] | composite z-score [11] | composite Z-score [12] | composite z-score [13] | composite z-score [14] | composite z-score [15] | composite z-score [16] | composite z-score [17] | composite z-score [18] | composite z-score [19] | composite z-score [20]
OCCCC1=CC(c2ccc(CN3CCCC3)cc2)N(Cc2sc3ccccc3c2Cl)CC1 (stereo not given) | 1.32 | -4.17 | 0.758 | 0.325 | -0.585 | -0.113 | 0.0899 | 0.507 | -0.0337 | 0.827 | -0.38 | -0.404 (inactive) | 0.191 | -0.0293 | 0.483 | 0.504 | -0.456 | 0.982 | 0.608 | 0.913
CC1CC/C=C\[C@H]2OC34C=CCN(C(C)C)C(=O)[C@H]3N(CCCCCCO)C(=O)[C@@H]4C2C(=O)O1 (stereo not given in full) | -1.9 | -0.729 | -0.83 | -0.295 | 0.571 | -0.15 | -0.117 | 0.0595 | -0.673 | -0.706 | -0.0272 | -0.416 (inactive) | -0.268 | -0.145 | 0.889 | -0.63 | -0.0532 | -1.83 | -0.607 | -0.594
O=C1OCC=C[C@H]2OC34C=CCN(Cn5nnc6ccccc65)C(=O)[C@H]3N(CCCO)C(=O)[C@@H]4[C@@H]12 (stereo not given in full) | -0.408 | 0.424 | -0.573 | -0.0941 | 0.449 | -0.26 | 0.381 | 0.0517 | 0.529 | -1.11 | -0.877 | -0.309 (inactive) | -0.279 | -0.185 | 0.847 | -0.145 | -0.124 | -0.196 | -0.682 | -0.0288
O=C1O[C@@H](c2ccccc2)[C@@H](c2ccccc2)N2[C@@H](c3ccc(O)cc3)[C@]3(C(=O)Nc4ccc(C#CC5(O)CCCCCC5)cc43)[C@@H](C(=O)NC[C@H](O)c3ccccc3)[C@H]12 | 1.39 | -0.737 | -0.817 | 0.122 | 0.208 | -0.0276 | -0.138 | 0.0841 | 1.15 | 0.203 | 0.0697 | 0.2 (inactive) | -0.262 | -0.0984 | 0.547 | 1.05 | 0.632 | 0.686 | -0.703 | 0.221
C[C@H]1NC(=O)[C@@]23C(=O)N[C@@H](Cc4ccccc4)C2[C@H](C)[C@@]2(C)O[C@H]2C3/C=C/C/C=C\CNC(=O)[C@H](Cc2ccccc2)NC1=O (stereo not given in full) | 0.395 | -1.02 | 0.154 | 0.15 | -0.849 | -0.0445 | -0.0533 | -0.196 | -0.285 | 0.107 | -0.474 | -0.721 (inactive) | -0.145 | -0.127 | 0.281 | 0.205 | 0.0898 | 0.127 | 0.636 | 0.501
CC=CC(O)C1C=CC2C(=O)N(c3ccccc3)C(=O)C2N1Nc1ccccc1F (stereo not given) | 0.286 | -0.536 | -0.0207 | 0.416 | 0.213 | 0.339 | 0.429 | 1.07 | 0.0757 | 0.437 | 0.245 | 1.48 (inactive) | 0.541 | 0.468 | 0.74 | 2.08 | 0.412 | 0.338 | 0.295 | 0.0905
C=CCC(OC(C)=O)[C@@H]1[C@@H](N(Cc2cc3ccccc3o2)C(=O)c2ccc(-c3ccccc3)cc2)c2cc(OCCCO)ccc2N1C(=O)c1ccc2ccccc2c1 (stereo not given in full) | 0.143 | -1.48 | 0.0403 | 0.137 | 0.185 | -0.0398 | 0.0048 | -0.466 | 0.612 | 0.264 | 0.0005 | 0.142 (inactive) | -0.154 | -0.106 | -0.105 | 0.612 | 0.0944 | 0.095 | 0.0295 | -0.0066
COc1cc(OC)c(C(O)C2C=CC3C(=O)N(C)C(=O)C3N2NC(=O)OC(C)(C)C)cc1Br (stereo not given) | 1.45 | -0.706 | 0.469 | 1.74 | 0.767 | 0.302 | 0.551 | 1.71 | 1.26 | 1.85 | 0.881 | 0.182 (inactive) | 0.398 | 0.354 | 0.584 | 3.05 | 0.91 | 1.3 | -0.251 | 1.09
CC(C)[Si](C#C[Si](C(C)C)(C(C)C)C(C)C)(O[C@H](C)c1cn([C@H](CO)Cc2ccccc2)nn1)C(C)C | 0.534 | -0.677 | 0.182 | -0.0641 | -0.393 | -0.0924 | -0.0977 | -0.122 | 0.227 | -0.0846 | 0.544 | -0.397 (inactive) | -0.0699 | -0.145 | 0.0728 | 0.713 | -0.268 | 0.193 | 0.498 | 1.03
[N-]=[N+]=Nc1ccccc1C[C@]1(C(=O)N2CCOCC2)N=C(c2ccc(OCCCO)cc2)O[C@H]1c1ccccc1 | 1.04 | -1.81 | 0.444 | 1.17 | 0.173 | 0.104 | -0.153 | 0.347 | 1.18 | 1.31 | 0.806 | 0.339 (inactive) | -0.0902 | -0.204 | 0.627 | 1.99 | 0.221 | 1.36 | 0.764 | 1.15
C=C(COC)/C(=C/C[C@H](OC(C)=O)c1ccc(OCCO)cc1)c1cc(C(=O)OC)ccc1OC | 0.697 | -1.13 | 0.695 | -0.24 | -0.845 | -0.0792 | -0.169 | 0.449 | 2.13 | 0.0079 | -0.115 | 0.835 (inactive) | 0.0642 | -0.107 | 0.622 | 0.685 | -0.0565 | 1.07 | 0.501 | 0.519
